Measurements as given in PubChem BioAssay AID434927 (Sanford-Burnham Center for Chemical Genomics, 2010).
Values without a mark were called inactive. Calls of active or inactive are those of the source.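 Rule for the calls: active = inhibition above about 23% in any of six single-dose repeats (limit read from the data); inactive = the rest.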

Molecular target: Intestinal-type alkaline phosphatase (Homo sapiens) (UniProt P09923)
Assay: suppression of intestinal alkaline phosphatase activity – biochemical, luminescence, single concentration, uHTS hits, confirmation (AID 434927);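 note: plate controls were DMSO wells with enzyme for no effect and wells lacking enzyme for full effect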
Settings: purified human IAP, CDP-Star luminescence, 30 min; at 8.3 µM; active compounds read high

Chain of Intestinal-type alkaline phosphatase (Homo sapiens) (P09923 whole entry, looked up): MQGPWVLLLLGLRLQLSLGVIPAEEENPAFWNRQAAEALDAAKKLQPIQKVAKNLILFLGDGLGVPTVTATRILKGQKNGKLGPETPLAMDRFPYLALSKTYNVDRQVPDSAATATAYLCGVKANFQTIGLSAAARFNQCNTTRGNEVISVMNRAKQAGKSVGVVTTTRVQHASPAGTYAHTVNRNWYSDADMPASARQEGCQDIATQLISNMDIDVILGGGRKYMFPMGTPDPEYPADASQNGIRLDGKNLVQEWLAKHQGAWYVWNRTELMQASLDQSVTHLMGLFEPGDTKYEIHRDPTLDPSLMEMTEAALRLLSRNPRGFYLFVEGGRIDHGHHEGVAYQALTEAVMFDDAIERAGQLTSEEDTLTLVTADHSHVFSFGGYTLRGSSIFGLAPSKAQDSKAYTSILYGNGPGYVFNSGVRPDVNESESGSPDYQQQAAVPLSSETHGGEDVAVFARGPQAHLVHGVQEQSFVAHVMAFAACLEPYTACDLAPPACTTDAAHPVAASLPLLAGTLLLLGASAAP

SMILES: CCOc1cccc(OCCOCCOc2ccccc2C(C)=O)c1
- inhibition: -219%

SMILES: O=C(N/N=C/c1c(F)cccc1Cl)c1cc(C2CC2)[nH]n1
- inhibition: 37.7% (active)

SMILES: CC(C)CC(=O)NC(=S)NNC(=O)c1ccc(NC(=O)C2CCCCC2)cc1
- inhibition: 62.1% (active)

SMILES: Cc1ccc(NCc2ccc([N+](=O)[O-])s2)cc1
- inhibition: 26.1% (active)

SMILES: O=C(NC(=S)NNC(=O)c1ccccc1O)c1ccc(F)cc1
- inhibition: 62.4% (active)

SMILES: CCOC(=O)c1cnc(SCC(=O)c2ccccc2)nc1N
- inhibition: -436%

SMILES: O=C(NN1C(=O)CSC1=S)C(=O)NN1C(=O)CSC1=S
- inhibition: 73.8% (active)

SMILES: CCN(CC)c1ccc(N=Nc2nn(C)c(C)c2[N+](=O)[O-])cc1
- inhibition: 34.7% (active)

SMILES: COc1cccc(/C=N/Nc2nn3cnnc3c3ccccc23)c1O
- inhibition: 40.4% (active)

SMILES: Oc1ccc(N=Nc2c(O)ccc3ccccc23)cc1
- inhibition: -91.9%

SMILES: COc1ccc(OC)c(NC(=O)c2cc(-c3cc(C)ccc3O)n[nH]2)c1
- inhibition: -41.7%

SMILES: CN1CCN(CCNC(=O)Cn2c(=O)c3cccn3c3ccc(F)cc32)CC1
- inhibition: 35.4% (active)

SMILES: CCc1ccc(/C=N/Nc2ncnc3nc[nH]c23)cc1
- inhibition: 33.8% (active)

SMILES: CN(C)S(=O)(=O)c1cccc(NC(=S)NNC(=O)c2cc3ccccc3cc2O)c1
- inhibition: 72.3% (active)

SMILES: CN(C)c1ccc(N=Nc2ccccc2Br)cc1
- inhibition: -104%

SMILES: Cc1nn(C)c(C(=O)NNC(=S)NCc2ccccc2)c1Cl
- inhibition: -141%

SMILES: CC(C)CCNc1ncnc2c1nnn2Cc1ccccc1Cl
- inhibition: 40.2% (active)

SMILES: COc1ccc(O)c(/C=N/NC(=S)NCCc2ccccc2)c1
- inhibition: -91.2%

SMILES: CCCCOc1cccc(C2/C(=C(\O)c3ccc4c(c3)OCCO4)C(=O)C(=O)N2CCN2CCOCC2)c1 (centres undefined)
- inhibition: -90.6%

SMILES: NC(CO)C(=O)NNCc1ccc(O)c(O)c1O (centres undefined)
- inhibition: -60.9%

SMILES: O=C(COc1ccc2ccccc2c1Br)N1CCCCC1
- inhibition: -50.2%

SMILES: Cc1cccc(-n2ncc3c(NNC(=O)c4ccco4)ncnc32)c1
- inhibition: -74.5%

SMILES: O=C1Nc2ccc(Br)cc2C12NNc1ccccc1O2 (centres undefined)
- inhibition: 35% (active)

SMILES: CCn1c2ccccc2c2cc(NC(=O)c3coc(=O)c(Br)c3)ccc21
- inhibition: 39.2% (active)

SMILES: Cc1cc2cc3c(cc2nc1SCC(=O)Nc1nc(C)c(C)s1)OCO3
- inhibition: 43.9% (active)

SMILES: O=C(CCN1C(=O)/C(=C/c2ccccc2Cl)SC1=S)NNC(=O)c1ccccc1O
- inhibition: 62.3% (active)

SMILES: COc1ccc(CCN2C(=O)c3ccncc3C2=O)cc1OC
- inhibition: 67.1% (active)

SMILES: CCC(OC(=O)C1=Cc2ccccc2OC1)C(=O)NC1CCCC1 (centres undefined)
- inhibition: -52.5%

SMILES: CC(/C=N/NC(=O)CCn1nnc2ccccc21)=C\c1ccccc1
- inhibition: -88.8%

SMILES: O=C(NCCCN1CCOCC1)c1ccc2c(c1)N(Cc1ccc(Cl)cc1)C(=O)c1ccccc1S2=O (centres undefined)
- inhibition: -47.5%

SMILES: COc1cccc(/C=N\NC(=O)C2=NNC(=O)C2C)c1O (centres undefined)
- inhibition: 34.8% (active)

SMILES: C=CCN1C(=O)/C(=C\C=C2\N(C)c3ccccc3C2(C)C)SC1=S
- inhibition: -267%

SMILES: O=C(NNC(=S)NCc1ccco1)c1ccccc1Br
- inhibition: 41.4% (active)

SMILES: O=c1cc(-c2ccccc2)[nH]n1-c1nc2ccccc2[nH]1
- inhibition: -58.4%
